Experimental findings from PubChem BioAssay (NCI) are described below.

About 83,000 compounds went through this panel and 20% of them were active in at least one assay; those are over-represented in the sample as a whole.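 A percent growth of 40 corresponds to 60% growth inhibition; 0 means no net growth; -100 means all cells died. Active threshold: below 10.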 Unmarked numbers belong to inactive results. Active and inactive are the calls of the source.

Holding throughout (experiment): NCI-60 one-dose screen, 48 h (100 = growth as untreated, 0 = no growth, -100 = all killed)
One assay relates to HCT-15 colon. As to conditions: 10 µM unless noted.
In the next assay the test system is HT29 colon. As to conditions: 10 µM unless noted.
The test system of the next assay is SNB-75 CNS. The conditions noted are these: 10 µM unless noted.
Another assay deals with SNB-19 CNS. As to conditions: 10 µM unless noted.
Another assay relates to U251 CNS. As to conditions: 10 µM unless noted.
The test system of the next assay is PC-3 prostate. As to conditions: 10 µM unless noted.
A further assay has as its system SK-MEL-5 melanoma. The conditions noted are these: 10 µM unless noted.
The next assay concerns UACC-62 melanoma. The conditions noted are these: 10 µM unless noted.
The subject of a further assay is LOX IMVI melanoma. As to conditions: 10 µM unless noted.
The test system of the next assay is SK-MEL-28 melanoma. The conditions noted are these: 10 µM unless noted.
The subject of the next assay is SK-MEL-2 melanoma. As to conditions: 10 µM unless noted.
Another assay relates to EKVX NSCLC. The conditions noted are these: 10 µM.
The next assay deals with SN12C renal. As to conditions: 10 µM unless noted.
Another assay deals with UO-31 renal. The conditions noted are these: 10 µM unless noted.
A further assay relates to TK-10 renal. As to conditions: 10 µM unless noted.
In another assay the test system is CAKI-1 renal. As to conditions: 10 µM unless noted.
A further assay has as its system A498 renal. The conditions noted are these: 10 µM unless noted.
A further assay deals with CCRF-CEM leukemia. The conditions noted are these: 10 µM.
Another assay deals with MOLT-4 leukemia. The conditions noted are these: 10 µM unless noted.
For a further assay, the system named is ACHN renal. As to conditions: 10 µM unless noted.

As to `COc1ccc2sc(-n3nc4nc5n(c(=O)c4c3N)-c3ccccc3Sc3ccccc3-5)nc2c1`, the growth is 82.6% with HCT-15 colon; 73.6% in the assay with HT29 colon; 73.8% in the assay on SNB-75 CNS; 79.7% with SNB-19 CNS; 82.2% with U251 CNS; 48.7% in the assay on PC-3 prostate. In addition, the growth in the assay on SK-MEL-5 melanoma is 41.1%; in the assay with UACC-62 melanoma, 64.1%; in the assay on LOX IMVI melanoma, 79.8%; with SK-MEL-28 melanoma, 92.6%; in the assay with SK-MEL-2 melanoma, 81.5%; in the assay on EKVX NSCLC, 42.1%. Besides, the growth with SN12C renal is 76.7%; in the assay on UO-31 renal it was 31.8%; in the assay with TK-10 renal, 102%; in the assay with CAKI-1 renal, 57.7%; in the assay on A498 renal, 117%; in the assay with CCRF-CEM leukemia, 68.1%. Besides, the growth in the assay on MOLT-4 leukemia is 49.4%.

As for `Clc1ccc(N/N=C(\c2ccccc2)c2ccccn2)nc1`, the growth in the assay on HCT-15 colon was 17.9%; in the assay on HT29 colon, 19.3%; in the assay with SNB-75 CNS, 25.2%; in the assay on SNB-19 CNS, 24.4%; in the assay on U251 CNS it was 9.27% (active); with PC-3 prostate it was 28.6%. The growth in the assay on SK-MEL-5 melanoma is -36% (active); in the assay on UACC-62 melanoma, -18.3% (active); with LOX IMVI melanoma, -1.02% (active); with SK-MEL-28 melanoma, 25.4%; in the assay on SK-MEL-2 melanoma it was 36.4%; in the assay with EKVX NSCLC it was 15.2%. In addition, the growth is 2.2% (active) with UO-31 renal; 52.1% in the assay with TK-10 renal; 8.31% (active) with ACHN renal; 6.96% (active) with CAKI-1 renal; -14.2% (active) with A498 renal; 1.1% (active) in the assay on CCRF-CEM leukemia. Moreover, the growth with MOLT-4 leukemia is 2.34% (active).

For `COc1ccc(NC(=O)/C=C(C)/C=C/C=C(C)/C=C/C2=C(C)CCCC2(C)C)cc1`, the growth in the assay on HCT-15 colon was 72.5%; in the assay with HT29 colon, 72.4%; in the assay with SNB-75 CNS it was 66.3%; with SNB-19 CNS, 110%; in the assay with U251 CNS, 26.3%; in the assay with PC-3 prostate, 63.1%. Moreover, the growth in the assay on SK-MEL-5 melanoma is 110%; in the assay on UACC-62 melanoma, 77.4%; in the assay on LOX IMVI melanoma, 68.4%; with SK-MEL-28 melanoma it was 105%; with SK-MEL-2 melanoma, 61.6%; in the assay with EKVX NSCLC, 82.7%. Moreover, the growth was 65.9% in the assay on SN12C renal; 53% in the assay on UO-31 renal; 61.6% in the assay on TK-10 renal; 66.6% in the assay on CAKI-1 renal; 91.1% in the assay on A498 renal; 60.6% in the assay with CCRF-CEM leukemia. Also, the growth in the assay with MOLT-4 leukemia was 76.1%.

`COc1cc(CCNc2cnc3cc(N)cc(N)c3n2)cc(OC)c1`: the growth in the assay with HCT-15 colon is 104%; with HT29 colon, 100%; with SNB-75 CNS it was 98.8%; in the assay on SNB-19 CNS it was 111%; in the assay with U251 CNS it was 104%; with PC-3 prostate, 118%. In addition, the growth is 103% in the assay with SK-MEL-5 melanoma; 109% in the assay on UACC-62 melanoma; 108% in the assay on LOX IMVI melanoma; 61% in the assay with SK-MEL-28 melanoma; 104% with SK-MEL-2 melanoma; 123% with EKVX NSCLC. Also, the growth with SN12C renal is 107%; with UO-31 renal, 90.9%; in the assay with TK-10 renal, 116%; with CAKI-1 renal, 129%; in the assay on A498 renal it was 107%; with CCRF-CEM leukemia, -52.5% (active). Further, in the assay on MOLT-4 leukemia, the growth was 5.61% (active).

Take `O=C(Nc1cccc(Cn2c(=O)[nH]c3ccc(Oc4ncccn4)cc3c2=O)c1)c1cccc(F)c1`: the growth is 83% in the assay on HCT-15 colon; 75.7% in the assay with HT29 colon; 75% in the assay with SNB-75 CNS; 72.6% with SNB-19 CNS; 82.3% in the assay on U251 CNS; 64.3% in the assay on PC-3 prostate. The growth is 65.5% in the assay with SK-MEL-5 melanoma; 58.4% in the assay with UACC-62 melanoma; 86% in the assay on LOX IMVI melanoma; 93.8% with SK-MEL-28 melanoma; 74.3% with SK-MEL-2 melanoma; 78.6% in the assay with EKVX NSCLC. Moreover, the growth is 78% in the assay with SN12C renal; 58.9% with UO-31 renal; 81% with TK-10 renal; 89% in the assay with CAKI-1 renal; 66% in the assay with A498 renal; 75.7% in the assay with CCRF-CEM leukemia. Further, in the assay on MOLT-4 leukemia, the growth was 54.7%.

For the molecule `CC(=O)Nc1nc(C)c(C(=O)NNC(=O)Nc2ccccc2)s1`, the growth in the assay with HCT-15 colon was 96.7%; with HT29 colon it was 99%; in the assay with SNB-75 CNS it was 98.4%; in the assay on SNB-19 CNS it was 93.9%; in the assay on U251 CNS, 102%; in the assay with PC-3 prostate, 85.2%. For the same molecule, the growth in the assay on SK-MEL-5 melanoma was 97%; in the assay on UACC-62 melanoma, 78.1%; in the assay with LOX IMVI melanoma, 97.9%; in the assay with SK-MEL-28 melanoma, 105%; with SK-MEL-2 melanoma, 29.9%; with EKVX NSCLC, 153%. Moreover, the growth in the assay on UO-31 renal is 77.7%; in the assay with TK-10 renal, 159%; with ACHN renal, 93.3%; with CAKI-1 renal, 140%; with A498 renal, 90.7%; in the assay on CCRF-CEM leukemia it was 79.8%. Also, in the assay on MOLT-4 leukemia, the growth is 115%.

For the molecule `COc1cc(/C=C/C(=O)/C=C(/C=C/c2ccc(OC(C)=O)c(OC)c2)OB(F)F)ccc1OC(C)=O`, the growth is 15.4% in the assay on HCT-15 colon; 61.4% in the assay on HT29 colon; 53% in the assay on SNB-75 CNS; 69.4% in the assay on SNB-19 CNS; 33.3% in the assay with U251 CNS; 63% in the assay on PC-3 prostate. In addition, the growth with SK-MEL-5 melanoma is 69.6%; in the assay on UACC-62 melanoma, 49.6%; with LOX IMVI melanoma, 20%; in the assay with SK-MEL-28 melanoma, 66.8%; in the assay on SK-MEL-2 melanoma it was 86.9%; in the assay on EKVX NSCLC it was 76.1%. For the same molecule, the growth in the assay with SN12C renal was 42.3%; in the assay with UO-31 renal it was 47%; in the assay with TK-10 renal, 80.7%; in the assay with ACHN renal, 26.5%; with CCRF-CEM leukemia it was 1.09% (active); in the assay with MOLT-4 leukemia, 3.59% (active).

Take `COc1ccc(CN2C(=O)/C(=C\C(=O)c3ccc(OCCN4CCCCC4)cc3)c3ccccc32)cc1`: the growth with HCT-15 colon was 7.62% (active); in the assay on HT29 colon it was 8.95% (active); in the assay with SNB-75 CNS, 83.8%; in the assay on SNB-19 CNS, 84%; in the assay on U251 CNS, 80%; with PC-3 prostate, 81.4%. The growth in the assay with SK-MEL-5 melanoma was 90.9%; with UACC-62 melanoma, 73.5%; in the assay with LOX IMVI melanoma, 8.81% (active); in the assay on SK-MEL-28 melanoma, 91.5%; in the assay on SK-MEL-2 melanoma, 97.4%; with EKVX NSCLC it was 87.6%. The growth in the assay on SN12C renal was 26.3%; in the assay on UO-31 renal, 39.3%; in the assay on TK-10 renal, 113%; in the assay with A498 renal, 88.4%; in the assay with CCRF-CEM leukemia, 8.94% (active); in the assay with MOLT-4 leukemia, 3.78% (active).
